JMJD2A Tudor inh: inhibitors of human JMJD2A Tudor domain; O75164; AlphaScreen JMJD2A-Tudor / H3K4me3 peptide binding; Potency, µM (doses to about 114 µM), without a hit: at the highest dose activity change, negative = inhibition, most hits filed as inhibitors; 390,000 compounds, 4.4% hits; AID 504339; also: % is scaled to controls: 0 for no effect and ±100 for the full control effect; nearly all actives have a fitted effect of over 50% in size
PLK1 PBD block: inhibitors of human PLK1 polo-box domain binding. 360,000 compounds, 2.8% hits. Plk1 PBD binding of FITC phosphopeptide, fluorescence polarization. Potency, µM, without a hit: max response, negative = inhibition, usual class: inhibitors. AID 720504; also: series mostly up to about 57 µM; % is scaled to controls: 0 for no effect and ±100 for the full control effect; nearly all actives have a fitted effect of over 65% in size
HP1b chromo inh: blocks HP1-beta chromodomain binding to methylated histone tails; AID 540317; 390,000 compounds, 0.56% hits; P83916; AlphaScreen HP1-beta / biotin-H3K9me3 peptide binding; Potency, µM (doses to about 114 µM), for the others: at the top dose activity change, negative = inhibition, usual class: inhibitors; also: nearly all actives have a fitted effect of over 70% in size
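AlphaScreen: HP1-beta (50 nM) preformed 30 min with biotin-H3(1-18)K9me3 peptide (50 nM) in PBS pH 7.4, 0.01% Tween-20. Compound added for 30 min at RT, then streptavidin donor/nickel chelate acceptor beads (10 ug/mL) for 30 min.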
BAZ2B block: blocks human BAZ2B | Q9UIF8 | AlphaScreen BAZ2B-H3K14Ac peptide displacement | Potency, µM (highest dose often 114 µM), without a hit: at the top dose activity change, negative = inhibition, actives largely listed as inhibitors | 360,000 compounds, 4.4% hits | AID 504333; also: % is scaled to controls: 0 for no effect and ±100 for the full control effect; nearly all actives have a fitted effect of over 60% in size
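Complex of BAZ2B and biotin-H3K14Ac (50 nM apiece) forms over 30 min at RT, then faces library compounds up to 110 uM for another 30 min; AlphaScreen beads added, 20 min dark incubation, luminescence read.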
12-LOX inh: blocks human arachidonate 12S-lipoxygenase | AID 1671190 | 580,000 compounds, 1.1% hits | Potency, µM (highest dose often 108 µM), without a hit: at the highest dose activity change, negative = inhibition, most hits filed as inhibitors | purified 12hLO, xylenol orange hydroperoxide absorbance; also: % is scaled to controls: 0 for no effect and ±100 for the full control effect
Target sequence (P18054 whole entry, looked up): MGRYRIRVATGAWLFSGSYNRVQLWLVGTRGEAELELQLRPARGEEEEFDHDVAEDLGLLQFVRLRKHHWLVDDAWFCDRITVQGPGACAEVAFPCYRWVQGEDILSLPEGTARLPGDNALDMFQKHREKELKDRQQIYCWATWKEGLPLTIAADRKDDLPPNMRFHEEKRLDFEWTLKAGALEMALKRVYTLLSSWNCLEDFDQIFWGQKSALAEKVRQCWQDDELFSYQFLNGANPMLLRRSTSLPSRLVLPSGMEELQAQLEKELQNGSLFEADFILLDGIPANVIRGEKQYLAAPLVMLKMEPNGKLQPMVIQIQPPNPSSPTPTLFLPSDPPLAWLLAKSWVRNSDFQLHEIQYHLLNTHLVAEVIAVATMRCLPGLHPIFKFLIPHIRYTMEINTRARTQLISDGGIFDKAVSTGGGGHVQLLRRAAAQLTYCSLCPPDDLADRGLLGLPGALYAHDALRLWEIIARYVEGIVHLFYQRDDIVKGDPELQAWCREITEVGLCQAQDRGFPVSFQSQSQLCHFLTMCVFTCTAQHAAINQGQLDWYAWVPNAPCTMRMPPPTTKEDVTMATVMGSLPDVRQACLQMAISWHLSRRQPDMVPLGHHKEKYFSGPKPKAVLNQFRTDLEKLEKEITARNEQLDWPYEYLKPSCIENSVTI
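Purified human 12hLO at 150 nM in 25 mM Hepes, 0.01% Triton X-100, pH 7.0, preincubated 15 min at room temperature with compound. Reaction started with 40 uM arachidonic acid, 30 min at room temperature. Hydroperoxide measured by Fe-xylenol orange, 573/405 nm absorbance ratio.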
G9a block: inhibitors of human histone lysine methyltransferase G9a; Potency, µM (titrated, usually from 102 µM), without a hit: top-dose activity, negative = inhibition, most hits filed as inhibitors; AID 504332; G9a H3K9 monomethylation, AlphaScreen, 2 h; 350,000 compounds, 8.8% hits; Q96KQ7; also: % is scaled to controls: 0 for no effect and ±100 for the full control effect; nearly all actives have a fitted effect of over 75% in size
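AlphaScreen read-out: biotin-H3K9 peptide (500 nM) methylation by 20 nM enzyme with 20 uM SAM, 2 h at room temperature after 15 min compound preincubation; anti-monomethyl H3K9 antibody plus donor/acceptor beads, 10 min dark.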
* marks the source's active call; other numbers are inactive results; ? = inconclusive; nt = not tested or not shown; ! = a repeat was not active; [ ] = dose if it differs, or a comment. Rows were chosen to be rich in hits. Some 9% of all compounds tested hit in one or more screens of this group. Calls follow the shape of the dose curve; as a rule, active = well fitted curve in the direction sought with a large enough effect; inconclusive = small, poorly fitted or top-dose-only effect, or another doubt; inactive = no such curve, though single readings can be large; an effect the other way counts as inactive or inconclusive. Potency is read from the fitted curve at half-maximal effect.

SMILES	JMJD2A Tudor inh	PLK1 PBD block	HP1b chromo inh	BAZ2B block	12-LOX inh	G9a block
Cc1ccccc1C(=O)Nc1sc2c(c1C(=O)O)CCC2	-11%	-7%	1%	?	0%	50µM*
O=C(Nc1nc2ccccc2[nH]1)c1ccc(Cl)c(S(=O)(=O)N2CCCC2)c1	-27%	-4%	7%	-5%	nt	9%
COc1ccc(NC(=S)NC(NC(=O)c2cccc(Cl)c2)C(Cl)(Cl)Cl)c([N+](=O)[O-])c1 (centres undefined)	22µM*	-5%	?	?	?	?
O=c1c(-c2ccccc2)nnc2sc(-c3ccccc3Br)nn12	nt	nt	nt	nt	-13%	nt
O=C(NNC(=O)c1ccccn1)c1cccc([N+](=O)[O-])c1	-16%	-8%	42%	?	-1%	28%
Cc1[nH]c2ccc3ncccc3c2c1C	-22%	-8%	27%	50µM*	-29%	?
O=C(Nc1nc(=O)c2ccccc2s1)c1ccccc1	-34%	-14%	18%	-7%	?	?
Cc1cc(C)c2c(N)c3ccccc3nc2n1	2%	-4%	32%	2%	0%	50µM*
CCSc1nnc(NC(=O)CSc2c(Cl)cccc2Cl)s1	11%	-24%	43%	-2%	-11%[57.4 µM]	-9%[59 µM]
Cc1cc(NC(=O)N(C)CC2CCOC2)ccc1Br (centres undefined)	nt	nt	nt	nt	15%	nt
CCc1nccn1S(=O)(=O)c1ccc(C)c(C)c1	-14%	-9%	28%	8%	-15%	45µM*
O=C(O)c1ccc(CSc2ncnc3c2cnn3Cc2ccccc2)cc1	-5%	0%	37%	-12%	-5%	nt
COc1ccccc1C1CC(=O)Oc2cc(C)c(Cl)cc21 (centres undefined)	25%	-8%	78%	nt	40µM*	63%
COc1cc(/C=C(\C#N)C(=O)N2CCc3ccccc32)ccc1O	?	22%	-5%	?	?	28µM*
Cc1ccc(/C=N/NC(=O)Cc2cccn2C)s1	-13%	-3%	0%	?	-13%	?
CCCN(CCC)S(=O)(=O)c1ccc(C(=O)NCc2n[nH]c(=S)n2-c2ccc(Cl)c(Cl)c2)cc1	?	-13%	24%	?	?	18µM*
CCc1noc(C)c1C(=O)Nc1cccc(S(=O)(=O)N2CCCCCC2)c1	-9%	4%	21%	5%	-45%	8.9µM*
O=C(NC(=S)Nc1ccccn1)c1ccc(-c2ccccc2)cc1	-15%	-7%	24%	-17%	32µM*	45%
CCOC(=O)c1c(C)[nH]c(C(=O)/C(C#N)=C/c2ccc(OC)c(OC)c2)c1C	-28%	17µM*	9%	?	-12%	-5%[59 µM]
O=C1NN(c2ccc(F)cc2)C(=O)/C1=C\c1cnn(-c2ccccc2)c1	nt	nt	nt	-9%	-19%	nt
Cc1cccc(NC(=O)CSc2nc(-c3ccccc3Cl)nc3c2Cc2c(CO)cnc(C)c2O3)c1C	-18%	nt	3%	-5%	-25%	5%[59 µM]
C=C(C)CNC(=S)Nc1sc2c(c1C(=O)OCC)CC(C)(C)OC2	?	19µM*	-36%	9%	?	14µM*
NC(=O)c1sc2nc(-c3ccccc3)ccc2c1N	9%	0%	38%	10%	?	nt
CCOc1ccc(C(C)=O)cc1COc1ccc(-c2nnco2)cc1	-11%	-6%	22%	50µM*	0%	nt
O=C(O)[C@@H](c1ccccc1)N1Cc2ccccc2C1=O	25µM*	-15%	-11%	20µM*	40µM*	40µM*
SMILES	JMJD2A Tudor inh	PLK1 PBD block	HP1b chromo inh	BAZ2B block	12-LOX inh	G9a block
COc1ccc(-c2noc(CCC(=O)NCc3ccco3)n2)cc1	-22%	-3%	35%	-17%	-10%	-32%
Cc1c(O)ccc2c(CC(=O)N[C@@H](Cc3ccc(O)cc3)C(=O)O)cc(=O)oc12	-7%	-18%	21%	-12%	-5%	2%[2.33 µM]
COc1cc(/C=N/N2CCN(c3ccccc3OC)CC2)ccc1OC(C)=O	-29%	8%	0%	?	29%	18%[0.501 µM]
COc1cc2c(c(OC)c1OC)C1(CCCCC1)CC2NS(=O)(=O)C(C)C (centres undefined)	nt	nt	nt	nt	1%	nt
O=C(NC(=S)Nc1ccccn1)c1ccccc1	-5%	-4%	49%	3%	?	50µM*
CC(C)[C@H](NC(=O)NCc1ccc(Cl)cc1)C(=O)O	-1%	0%	33%	12%	16%	15%[12.7 µM]
CN(C)CCCN(C(=O)COc1ccc(Cl)cc1)c1nc2cc3c(cc2s1)OCO3	?	-14%	-9%	?	?	71µM*
Cc1ccc(Sc2c(C)nn(-c3ccccc3)c2OC(=O)C(C)(C)C)cc1	26%	nt	109%	17%	?	10µM*
CC(C)(C)C1CCc2sc(-c3nnc(CCl)o3)cc2C1 (centres undefined)	-15%	-8%	39%	0%	3%	-2%
Cc1cccc(C)c1OCc1nnc(SCC(=O)Nc2cccc(C(=O)N3CCOCC3)c2)n1C	?	-9%	9%	-3%	4%	9%[59 µM]
COc1ccc(C(=O)OCC(=O)Nc2sccc2C(N)=O)cc1OC	-6%	0%	36%	1%	0%	nt
COC(=O)c1sc2ccccc2c1S(=O)(=O)N1CCN(c2ccc(C(C)=O)cc2)CC1	-18%	nt	12%	-33%	?	?
O=C(NCC1(Cn2cccn2)CC1)c1ccc(C2CCNC2)cc1 (centres undefined)	nt	nt	nt	nt	11%	nt
CCN(c1ccccc1)S(=O)(=O)c1cc(NC(=O)CN2CCN(C)CC2)ccc1Cl	0.89µM*	-3%	?	nt	?	nt
CC1C(=O)C(C)C(c2ccc(Br)cc2)NC1c1ccc(Br)cc1 (centres undefined)	-5%	-10%	98%	1%	4%	36%[0.501 µM]
